Laboratory results from the supplement of paper PMC12819154, “High-throughput peptide-centric local stability assay extends protein–ligand identification to membrane proteins, tissues and bacteria” (Nature Structural & Molecular Biology, 2025).

compound: CN[C@@H]1C[C@H]2O[C@@](C)([C@@H]1OC)n1c3ccccc3c3c4c(c5c6ccccc6n2c5c31)C(=O)NC4 [staurosporine]; experiment: log2 fold change of tryptic peptide abundance, ligand vs vehicle (limited proteolysis) (log2 ratio); higher = more trypsin-susceptible (destabilized); details: ligand concentration: 20 uM; sample: mouse liver crude lysate; replicate design: treated separately

UniProt P28652, sequence (P28652 whole entry): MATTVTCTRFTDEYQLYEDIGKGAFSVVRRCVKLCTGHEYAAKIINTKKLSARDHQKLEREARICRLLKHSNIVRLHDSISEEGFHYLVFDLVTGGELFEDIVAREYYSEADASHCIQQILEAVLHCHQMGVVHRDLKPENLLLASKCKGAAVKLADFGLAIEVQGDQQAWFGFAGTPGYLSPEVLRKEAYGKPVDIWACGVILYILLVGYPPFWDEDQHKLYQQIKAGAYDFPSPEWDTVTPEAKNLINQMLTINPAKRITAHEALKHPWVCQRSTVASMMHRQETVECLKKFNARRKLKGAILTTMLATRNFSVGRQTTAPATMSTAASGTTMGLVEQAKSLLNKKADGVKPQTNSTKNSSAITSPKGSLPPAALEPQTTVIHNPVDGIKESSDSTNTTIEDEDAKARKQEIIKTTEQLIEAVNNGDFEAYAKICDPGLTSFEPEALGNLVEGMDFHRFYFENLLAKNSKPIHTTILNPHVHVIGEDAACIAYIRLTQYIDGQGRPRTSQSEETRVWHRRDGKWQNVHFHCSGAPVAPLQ
UniProt Q3U3Q1, sequence (Q3U3Q1 whole entry): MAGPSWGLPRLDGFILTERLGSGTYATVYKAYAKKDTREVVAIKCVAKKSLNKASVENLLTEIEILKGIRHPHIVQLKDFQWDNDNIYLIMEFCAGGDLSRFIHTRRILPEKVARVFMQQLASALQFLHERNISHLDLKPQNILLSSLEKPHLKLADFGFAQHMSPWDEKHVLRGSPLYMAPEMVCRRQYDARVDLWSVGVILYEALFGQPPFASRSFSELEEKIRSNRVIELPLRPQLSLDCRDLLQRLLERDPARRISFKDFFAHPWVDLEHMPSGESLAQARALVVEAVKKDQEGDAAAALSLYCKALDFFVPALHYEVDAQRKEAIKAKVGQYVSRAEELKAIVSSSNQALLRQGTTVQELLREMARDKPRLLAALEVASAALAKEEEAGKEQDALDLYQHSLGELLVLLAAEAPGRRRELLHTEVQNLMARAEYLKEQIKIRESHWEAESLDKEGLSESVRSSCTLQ
UniProt Q920L1, sequence (Q920L1 whole entry): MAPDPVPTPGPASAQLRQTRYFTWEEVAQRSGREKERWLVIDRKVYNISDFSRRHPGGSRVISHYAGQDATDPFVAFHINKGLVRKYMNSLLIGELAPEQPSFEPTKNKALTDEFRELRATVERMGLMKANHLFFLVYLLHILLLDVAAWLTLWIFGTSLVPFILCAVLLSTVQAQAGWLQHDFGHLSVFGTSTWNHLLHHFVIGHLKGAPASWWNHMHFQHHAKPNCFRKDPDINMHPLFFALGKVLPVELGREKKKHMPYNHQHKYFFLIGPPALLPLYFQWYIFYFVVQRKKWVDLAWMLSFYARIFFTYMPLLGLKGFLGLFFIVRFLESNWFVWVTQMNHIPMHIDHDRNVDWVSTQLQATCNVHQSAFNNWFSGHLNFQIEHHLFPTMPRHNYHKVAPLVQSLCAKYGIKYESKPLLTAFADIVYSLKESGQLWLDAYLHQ
UniProt O35493, sequence (O35493 whole entry, looked up): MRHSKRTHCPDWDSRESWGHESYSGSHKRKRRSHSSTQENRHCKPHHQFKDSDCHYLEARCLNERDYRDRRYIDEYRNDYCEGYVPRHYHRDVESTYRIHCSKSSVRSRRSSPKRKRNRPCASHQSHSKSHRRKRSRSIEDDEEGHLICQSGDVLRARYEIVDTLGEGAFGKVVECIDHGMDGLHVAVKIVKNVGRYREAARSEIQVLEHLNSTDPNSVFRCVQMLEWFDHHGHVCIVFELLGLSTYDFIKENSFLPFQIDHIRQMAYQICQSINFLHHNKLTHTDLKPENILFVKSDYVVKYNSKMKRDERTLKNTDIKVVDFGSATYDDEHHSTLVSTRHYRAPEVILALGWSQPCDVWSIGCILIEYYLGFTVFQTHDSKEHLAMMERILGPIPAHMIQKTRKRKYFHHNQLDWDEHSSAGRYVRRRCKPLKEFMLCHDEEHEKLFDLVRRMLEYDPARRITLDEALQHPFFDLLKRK
UniProt P24549, sequence (P24549 whole entry): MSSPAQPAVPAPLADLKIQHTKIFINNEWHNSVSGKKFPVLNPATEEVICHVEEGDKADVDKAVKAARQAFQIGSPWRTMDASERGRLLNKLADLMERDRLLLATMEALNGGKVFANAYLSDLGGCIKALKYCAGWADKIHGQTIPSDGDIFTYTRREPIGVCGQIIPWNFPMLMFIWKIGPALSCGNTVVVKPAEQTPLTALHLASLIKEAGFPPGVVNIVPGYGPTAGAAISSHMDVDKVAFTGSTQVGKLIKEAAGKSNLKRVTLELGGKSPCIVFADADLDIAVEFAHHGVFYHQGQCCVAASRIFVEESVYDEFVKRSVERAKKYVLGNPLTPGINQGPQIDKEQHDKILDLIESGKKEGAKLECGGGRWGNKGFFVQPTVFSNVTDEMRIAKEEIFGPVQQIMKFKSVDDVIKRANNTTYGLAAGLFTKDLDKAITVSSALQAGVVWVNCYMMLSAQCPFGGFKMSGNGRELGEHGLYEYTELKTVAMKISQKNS
UniProt Q8C5L7, sequence (Q8C5L7 whole entry): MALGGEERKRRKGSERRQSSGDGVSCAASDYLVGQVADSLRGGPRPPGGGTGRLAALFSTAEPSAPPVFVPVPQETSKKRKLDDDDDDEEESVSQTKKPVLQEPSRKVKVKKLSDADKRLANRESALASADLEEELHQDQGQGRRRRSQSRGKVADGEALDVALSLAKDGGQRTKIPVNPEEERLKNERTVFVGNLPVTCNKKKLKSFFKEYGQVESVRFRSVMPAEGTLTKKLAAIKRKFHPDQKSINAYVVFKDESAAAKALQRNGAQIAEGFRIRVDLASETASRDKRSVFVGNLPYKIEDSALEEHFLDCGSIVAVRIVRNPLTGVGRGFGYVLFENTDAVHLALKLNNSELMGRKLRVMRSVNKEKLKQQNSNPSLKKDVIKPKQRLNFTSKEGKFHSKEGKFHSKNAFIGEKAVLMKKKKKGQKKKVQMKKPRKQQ
UniProt O70579, sequence (O70579 whole entry): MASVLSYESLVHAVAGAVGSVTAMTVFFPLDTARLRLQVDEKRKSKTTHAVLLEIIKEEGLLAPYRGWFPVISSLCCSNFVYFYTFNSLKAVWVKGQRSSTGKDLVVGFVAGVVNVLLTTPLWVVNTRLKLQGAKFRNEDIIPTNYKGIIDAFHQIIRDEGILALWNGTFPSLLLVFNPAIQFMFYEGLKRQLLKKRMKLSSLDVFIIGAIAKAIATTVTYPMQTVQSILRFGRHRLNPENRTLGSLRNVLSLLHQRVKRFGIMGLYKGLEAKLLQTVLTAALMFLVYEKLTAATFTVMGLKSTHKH
UniProt Q924L1, sequence (Q924L1 whole entry): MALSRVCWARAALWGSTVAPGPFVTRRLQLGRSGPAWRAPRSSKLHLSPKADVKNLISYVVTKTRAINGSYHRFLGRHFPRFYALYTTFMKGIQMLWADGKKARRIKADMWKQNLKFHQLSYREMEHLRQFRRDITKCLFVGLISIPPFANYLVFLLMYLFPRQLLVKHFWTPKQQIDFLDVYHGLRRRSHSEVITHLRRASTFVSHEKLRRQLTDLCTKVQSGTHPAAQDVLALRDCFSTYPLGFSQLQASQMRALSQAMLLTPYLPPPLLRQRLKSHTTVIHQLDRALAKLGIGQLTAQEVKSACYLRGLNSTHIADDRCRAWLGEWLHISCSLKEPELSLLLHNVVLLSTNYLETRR
UniProt Q9Z1R3, sequence (Q9Z1R3 whole entry): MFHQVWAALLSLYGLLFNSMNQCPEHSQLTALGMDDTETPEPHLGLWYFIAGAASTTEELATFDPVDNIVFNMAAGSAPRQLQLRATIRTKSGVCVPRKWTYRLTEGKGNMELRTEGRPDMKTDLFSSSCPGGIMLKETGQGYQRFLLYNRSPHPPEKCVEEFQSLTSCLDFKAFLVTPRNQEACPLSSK
UniProt Q61335, sequence (Q61335 whole entry): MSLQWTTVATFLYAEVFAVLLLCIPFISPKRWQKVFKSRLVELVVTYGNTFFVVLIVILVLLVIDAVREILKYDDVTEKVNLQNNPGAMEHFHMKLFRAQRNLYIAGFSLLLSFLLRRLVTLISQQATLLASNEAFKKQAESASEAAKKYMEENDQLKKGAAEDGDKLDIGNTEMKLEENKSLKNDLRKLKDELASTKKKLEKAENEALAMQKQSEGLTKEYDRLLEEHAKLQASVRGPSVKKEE
UniProt Q9D517, sequence (Q9D517 whole entry): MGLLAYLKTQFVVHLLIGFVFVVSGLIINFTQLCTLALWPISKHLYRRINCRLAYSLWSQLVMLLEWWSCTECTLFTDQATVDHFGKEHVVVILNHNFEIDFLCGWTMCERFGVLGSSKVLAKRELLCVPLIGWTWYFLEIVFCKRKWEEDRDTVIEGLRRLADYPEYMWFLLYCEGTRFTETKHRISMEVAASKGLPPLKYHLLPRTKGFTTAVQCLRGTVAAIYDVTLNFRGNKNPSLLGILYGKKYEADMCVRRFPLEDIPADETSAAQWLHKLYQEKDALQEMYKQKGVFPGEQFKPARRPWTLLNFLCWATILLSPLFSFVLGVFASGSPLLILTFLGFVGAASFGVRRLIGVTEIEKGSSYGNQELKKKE
UniProt Q8CIM7, sequence (Q8CIM7 whole entry): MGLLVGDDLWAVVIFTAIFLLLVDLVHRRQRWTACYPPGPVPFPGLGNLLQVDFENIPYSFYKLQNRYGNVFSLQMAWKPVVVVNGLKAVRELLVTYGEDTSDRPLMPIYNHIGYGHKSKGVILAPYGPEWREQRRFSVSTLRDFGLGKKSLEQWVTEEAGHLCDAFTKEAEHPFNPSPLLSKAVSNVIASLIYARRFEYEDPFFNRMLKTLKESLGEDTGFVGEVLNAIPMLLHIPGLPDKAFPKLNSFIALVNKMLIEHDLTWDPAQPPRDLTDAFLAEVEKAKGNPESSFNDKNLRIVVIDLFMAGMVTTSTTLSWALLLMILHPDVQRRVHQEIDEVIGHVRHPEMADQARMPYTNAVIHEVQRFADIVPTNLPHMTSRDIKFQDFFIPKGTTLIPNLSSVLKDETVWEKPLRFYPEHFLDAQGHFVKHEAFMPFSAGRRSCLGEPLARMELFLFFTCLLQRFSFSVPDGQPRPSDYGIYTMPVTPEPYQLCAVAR

Target	log2 fold change
UniProt Q7TMY8 (peptide sequence: HLGYTLCK, peptide start residue: 3630)	0.491
UniProt Q8BH59 (peptide sequence: LQVAGEITTGPR, peptide start residue: 457)	0.568
UniProt Q9D517 (peptide sequence: GLPPLKYHLLPR, peptide start residue: 196)	0.633
UniProt Q9Z1R3 (peptide sequence: TEGRPDMK, peptide start residue: 115)	1.56
UniProt Q8CIM7 (peptide sequence: GNPESSFNDKNLR, peptide start residue: 287)	-0.562
UniProt Q9WUN2 (peptide sequence: VFNNISFLRPVDVQMR, peptide start residue: 39)	-2.34
UniProt P09103 (peptide sequence: EADDIVNWLKK, peptide start residue: 123)	0.314
UniProt P12367 (peptide sequence: IVDVIGEK, peptide start residue: 270)	0.593
UniProt Q62120 (peptide sequence: VLPQDKEYYK, peptide start residue: 1000)	-1.02
UniProt P11798 (peptide sequence: DLKPENLLLASK, peptide start residue: 136)	-3.02
UniProt P28652 (peptide sequence: NLINQMLTINPAKR, peptide start residue: 247)	-2.11
UniProt O54909 (peptide sequence: YLASYLKR, peptide start residue: 242)	-1.31
UniProt Q5U5V2 (peptide sequence: ENFIWNLK, peptide start residue: 175)	-0.924
UniProt P47754 (peptide sequence: TSVETALR, peptide start residue: 122)	-0.836
UniProt Q9WU19 (peptide sequence: LAMALSGCQNVK, peptide start residue: 342)	0.411
UniProt P54823 (peptide sequence: LDLKKDNIQAMVIVPTR, peptide start residue: 158)	1.16

Target	log2 fold change
UniProt Q8C5L7 (peptide sequence: NGAQIAEGFR, peptide start residue: 267)	0.659
UniProt Q91YX5 (peptide sequence: DQQLLVLKK, peptide start residue: 157)	0.642
UniProt Q920L1 (peptide sequence: VAPLVQSLCAK, peptide start residue: 402)	0.439
UniProt Q3U3Q1 (peptide sequence: VIELPLRPQLSLDCR, peptide start residue: 230)	-2
UniProt P47809 (peptide sequence: ISPEQHWDFTAEDLK, peptide start residue: 87)	-0.533
UniProt P62717 (peptide sequence: AHSIQIMK, peptide start residue: 121)	0.267
UniProt O70579 (peptide sequence: NVLSLLHQR, peptide start residue: 249)	0.904
UniProt P02088 (peptide sequence: DFTPAAQAAFQK, peptide start residue: 122)	0.285
UniProt Q924L1 (peptide sequence: NLISYVVTK, peptide start residue: 55)	0.543
UniProt P16331 (peptide sequence: RKQFADIAYNYR, peptide start residue: 158)	-0.336
UniProt O35493 (peptide sequence: ILGPIPAHMIQK, peptide start residue: 392)	-2.87
UniProt Q61335 (peptide sequence: QAESASEAAK, peptide start residue: 139)	0.352
UniProt Q03147 (peptide sequence: DKNTNQIVAIKK, peptide start residue: 31)	-2.43
UniProt Q8BTW9 (peptide sequence: SYLDNFIK, peptide start residue: 321)	-1.86
UniProt P24549 (peptide sequence: SVDDVIKR, peptide start residue: 413)	-0.205
